Active and inactive are the calls of the source. Entries that show only a call come without a potency. Calls come from the whole dose curve; as a rule, active = well fitted activation curve with a large enough effect; inconclusive = small, poorly fitted or top-dose-only effect; inactive = no such curve, though single readings can be large or run the other way.
Potency is the fitted concentration of half-maximal effect.

A short description of the assay: Counterscreen for Identifying a Potential Treatment of Ataxia-Telangiectasia: Hit Validation. To be noted: cell-free AlphaLISA/AlphaScreen artifact counterscreen, PBS only, no cells; series mostly up to 76.9 µM. The method in brief: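 Without cells, compounds at up to 76.7 uM final were combined with premixed anti-pKAP1/anti-KAP1 AlphaLISA bead reagents, protease inhibitors and lysis buffer; signal read after 6 hr at 25C to flag assay-platform artifacts.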
(In general: Counterscreens check selectivity or assay interference.)
As for `Cc1ccc(C(C)C)c(OCCN2CCc3ccccc3C2)c1`, the Potency entry is “inactive”. Consider `COc1cc(/C=C2\CCOC2=O)cc(OC)c1OC`, for which the Potency entry was “inactive”. In the case of `O=C1C(Cl)=C(Nc2ccccc2)C(=O)c2ccccc21` it was “inactive”; in that of `CN(C)S(=O)(=O)c1cccc(C(=O)N=C2N=C3C=CC(Cl)=CN3Cc3ccccc32)c1`, “inactive”.

Regarding `CC(C)OP(=O)(OC(C)C)C(O)c1ccc(N(C)C)cc1` (stereo not drawn), the Potency entry was “inactive”. To `CC(=O)c1sc2nc(C)c3c(c2c1N)CCCC3` belongs 46.3 µM (active); to `CC(=O)Nc1ccc(S(=O)(=O)NCC2(N3CCOCC3)CCCCC2)cc1`, “inactive”; to `O=C1NC(NS(=O)(=O)c2ccc(Cl)cc2)(C(F)(F)F)C(=O)N1CCc1ccccc1` (stereo not drawn), “inactive”. `O=C(C(c1ccccc1)c1ccccc1)N1CC[C@@]2(O)CCCC[C@H]2C1`: the Potency entry is “inactive”.

For the compound `CN(CCc1ccccn1)C(=O)c1cc(COc2ccc(F)cc2F)on1`, the Potency result is “inactive”.

With `CC(C)(C)C1CCC2(CC1)SCC(=O)N2c1ccccc1` (stereo not drawn), the Potency result was “inactive”. In the case of `COc1ccc2c(c1)cc(C(=O)N[C@H](C(=O)N1CCC(C(=O)O)CC1)C(C)C)n2C` it was “inactive”. To `C/C=C\C=C/C(=O)Nc1cccc(C2=NOC3(C2)C[C@@H](C(N)=O)N(C(=O)COc2ccc(Cl)cc2)C3)c1` (stereo partly drawn) belongs “inactive”; to `O=C(CCCn1nnnc1CN1CCOCC1)N1CCC(c2ccc(F)cc2)C1` (stereo not drawn), “inactive”. With `CCOC(=O)Cn1c(-c2ccccc2)cc(SC)c(C#N)c1=O`, the Potency result was “inactive”.

For the compound `O=C(C[n+]1ccc2c(c1)nnn2-c1ccccc1)c1ccc(Cl)cc1`, the Potency entry is “inactive”. With `CCC(=O)c1ccc2c(c1)OCCO2`, the Potency result was “inactive”. As to `O=C(O)CCCC(=O)N1N=C(c2ccccc2)CC1c1cccs1` (stereo not drawn), the Potency result is “inactive”.

The values are drawn from PubChem BioAssay AID493185 (National Center for Advancing Translational Sciences (NCATS), 2011).
